Each structure is given as a SMILES string. Results filed as inconclusive are left out. Activity calls are given as the source filed them. Rule for the calls, unless noted: active = hit-call score of the fitted dose curve at least 0.9, where 1 is the maximum; inconclusive = response in the unintended direction; inactive = score below 0.9.

In one assay the target is PPP2CA (gene 5515) (UniProt P67775). The experiment in a line: NVS_ENZ_hPPP2CA: NovaScreen (NVS) Enzymatic Assay for human Protein Phosphatase 2 Aatalytic subunit Alpha (PPP2CA) (AID 2283199). The method, boiled down: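 Cell-free phosphatase activity: fluorescent substrate turnover by recombinant human enzyme, resolved by mobility shift at 1.33 h. Compounds passing the 25 uM duplicate primary screen were rerun in singleton series with a 50 uM top concentration.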

The target in assay [1] is human Protein Tyrosine Phosphatase Receptor Type C (PTPRC), PTPRC (gene 5788) (UniProt P08575). The experiment in a line: NVS_ENZ_hPTPRC: NovaScreen (NVS) Enzymatic Assay for human Protein Tyrosine Phosphatase Receptor Type C (PTPRC) (AID 2283212). The method, boiled down: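 Absorbance-based phosphatase activity of human PTPRC protein extracted from yeast was measured 1 h post-dosing. Compounds first tested at 25 uM in duplicate, then those passing threshold in singleton concentration series to 50 uM.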
human Protein Tyrosine Phosphatase Receptor Type C (PTPRC), PTPRC (gene 5788), sequence (P08575 whole entry, looked up): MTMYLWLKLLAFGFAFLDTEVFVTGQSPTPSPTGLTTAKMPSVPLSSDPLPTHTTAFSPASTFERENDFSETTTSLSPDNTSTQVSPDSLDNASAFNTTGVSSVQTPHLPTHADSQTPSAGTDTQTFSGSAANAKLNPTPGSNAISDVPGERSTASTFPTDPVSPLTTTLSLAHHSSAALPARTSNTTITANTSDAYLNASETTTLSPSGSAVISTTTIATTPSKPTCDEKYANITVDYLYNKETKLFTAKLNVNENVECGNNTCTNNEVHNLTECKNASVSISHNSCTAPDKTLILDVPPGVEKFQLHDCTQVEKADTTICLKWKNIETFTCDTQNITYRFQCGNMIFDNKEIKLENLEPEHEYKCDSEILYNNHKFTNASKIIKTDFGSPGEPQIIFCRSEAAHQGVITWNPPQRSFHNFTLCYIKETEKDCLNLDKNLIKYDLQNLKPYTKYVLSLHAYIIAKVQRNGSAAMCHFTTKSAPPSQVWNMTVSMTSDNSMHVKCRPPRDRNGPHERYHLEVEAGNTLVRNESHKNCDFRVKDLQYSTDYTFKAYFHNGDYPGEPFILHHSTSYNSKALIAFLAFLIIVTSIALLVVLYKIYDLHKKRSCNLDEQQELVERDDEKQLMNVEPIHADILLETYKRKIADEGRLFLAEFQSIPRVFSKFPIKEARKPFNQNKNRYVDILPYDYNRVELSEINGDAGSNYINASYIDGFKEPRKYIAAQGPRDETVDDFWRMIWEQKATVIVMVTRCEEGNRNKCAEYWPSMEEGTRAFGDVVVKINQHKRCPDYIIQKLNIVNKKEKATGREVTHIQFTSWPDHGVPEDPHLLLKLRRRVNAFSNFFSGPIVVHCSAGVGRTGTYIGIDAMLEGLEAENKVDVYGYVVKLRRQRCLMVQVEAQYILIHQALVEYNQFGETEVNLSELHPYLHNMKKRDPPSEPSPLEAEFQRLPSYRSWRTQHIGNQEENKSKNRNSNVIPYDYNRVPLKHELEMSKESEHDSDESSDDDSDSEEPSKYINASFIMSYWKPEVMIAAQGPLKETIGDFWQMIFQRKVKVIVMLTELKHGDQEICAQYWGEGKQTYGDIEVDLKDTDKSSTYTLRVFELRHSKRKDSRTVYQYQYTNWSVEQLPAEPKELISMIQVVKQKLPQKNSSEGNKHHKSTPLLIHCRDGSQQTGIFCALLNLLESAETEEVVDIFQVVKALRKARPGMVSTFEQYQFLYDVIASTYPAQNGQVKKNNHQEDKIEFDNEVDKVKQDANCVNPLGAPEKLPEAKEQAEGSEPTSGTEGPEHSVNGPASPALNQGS

In assay [2] the test system is rat Monoamine Oxidase, MAO-A, Peripheral (MAOAP), gene 29253. The assay is described as follows: NVS_ENZ_rMAOAP: NovaScreen (NVS) Enzymatic Assay for rat Monoamine Oxidase, MAO-A, Peripheral (MAOAP) (AID 2283237). The method, boiled down: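 Scintillation counting tracked MAO-A activity in a cell-free rat liver mitochondrial membrane prep, read 1.17 hours after compound addition. Single-point duplicate testing at 25 uM preceded concentration-response follow-up; activity was fitted relative to DMSO.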

In assay [3] the target is Voltage-dependent N-type calcium channel subunit alpha-1B (Rattus norvegicus) (UniProt Q02294). The experiment in a line: NVS_IC_rCaChN: NovaScreen (NVS) Ion Channel Assay for rat Calcium Channel, Type N (CaChN) (AID 2283317).
Assay [4] is described as follows: CCTE_Harrill_HTTr_Apoptosis_PRF_DMEM_12hr: (Pilot) CCTE's 12-hour Apoptosis Assessment for the High-Throughput Transcriptomics (HTTr) Platform, in MCF-7 cells cultured in phenol red-free DMEM + 10% charcoal-stripped fetal bovine serum, Harrill Lab (AID 2283985; active = hit-call score of the fitted dose curve at least 0.9, where 1 is the maximum; inactive = score below 0.9). The method, boiled down:
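Caspase-3/7 activity by CellEvent Green high content imaging after 12 h compound exposure (eight concentrations) in MCF-7 grown in phenol red-free DMEM plus 10% charcoal-stripped serum; DMSO as baseline.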

The target of assay [5] is human Tyrosine Protein Kinase Receptor Tie-2 (Tie2), TEK (gene 7010) (UniProt Q02763). The assay is described as follows: NVS_ENZ_hTie2: NovaScreen (NVS) Enzymatic Assay for human Tyrosine Protein Kinase Receptor Tie-2 (Tie2) (AID 2283225). The method, boiled down:
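Substrate and product were separated by mobility shift and detected by fluorescence after a 1-hour reaction with recombinant Tie2. Chemicals passing a 25 uM single-point screen were titrated to a maximum of 50 uM. Results were normalized to DMSO baseline.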

The target in assay [6] is rat Oxytocin Receptor (OXT), Oxtr (gene 25342) (UniProt P70536). The assay is described as follows: NVS_GPCR_rOXT: NovaScreen (NVS) G Protein-Coupled Receptor Assay for rat Oxytocin Receptor (OXT) (AID 2283330). The method, boiled down:
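Binding to rat uterine membrane receptor was followed by scintillation counting of filter-trapped radioligand after 1 h. A 25 uM duplicate single-point screen preceded concentration series with a top of 50 uM. Signal loss was analysed relative to DMSO.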

Assay [7] addresses rat Acetylcholinesterase (AChE), Ache (gene 83817) (UniProt P37136). The assay is described as follows: NVS_ENZ_rAChE: NovaScreen (NVS) Enzymatic Assay for rat Acetylcholinesterase (AChE) (AID 2283233). The method, boiled down:
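Compounds first screened at 25 uM in duplicate, then those passing threshold tested in concentration series up to 50 uM, against AChE from rat brain membranes. Enzyme activity read by absorbance at 0.33 h; inhibition scored versus DMSO.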

The target in assay [8] is rat Monoamine Oxidase, MAO-B, Peripheral (MAOBP), Maob (gene 25750) (UniProt P19643). The experiment in a line: NVS_ENZ_rMAOBP: NovaScreen (NVS) Enzymatic Assay for rat Monoamine Oxidase, MAO-B, Peripheral (MAOBP) (AID 2283242).
Assay [9] addresses bovine Gamma-Aminobutyric Acid Type A Receptor BDZ, alpha 1 site (GABARa1), GABRA1 (gene 780973) (UniProt P08219). The assay is described as follows: NVS_LGIC_bGABARa1: NovaScreen (NVS) Ligand-Gated Ion Channel Assay for bovine Gamma-Aminobutyric Acid Type A Receptor BDZ, alpha 1 site (GABARa1) (AID 2283321). The method, boiled down:
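Bovine cortex membrane preparation, benzodiazepine site on GABA-A alpha1; specific radioligand displacement read after 0.75 h by filtration and scintillation. Screen at 25 uM, then singleton titrations up to 50 uM; DMSO baseline.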

The target in assay [10] is Norway rat Vesicular Monoamine Transporter (VMAT2), neurotransmitter transporter, Slc18a2 (gene 25549) (UniProt Q01827). The assay is described as follows: NVS_TR_rVMAT2: NovaScreen (NVS) Transporter Assay for Norway rat Vesicular Monoamine Transporter (VMAT2), neurotransmitter transporter (AID 2283376).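 Note: actives lower the bound radioligand signal below the DMSO level.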 The method, boiled down:
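Using rat forebrain membranes, specific radioligand binding to VMAT2 was measured by filtration and scintillation counting after 1 hour. Chemicals screened at 25 uM in duplicate, actives retested in concentration series, DMSO baseline.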

The nature of assay [11]: ATG_M_32_XSP2: Attagene TRANS-FACTORIAL Multi-Species (XSP2) HepG2 Assay for M19 Transcription Factor (Internal Marker) (AID 2283826). The method, boiled down:
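HepG2 cells transiently transfected with GAL4-UAS reporter units; XSP2 panel included 3 nM 6-alpha-fluorotestosterone and 1.5 nM norgestrel for androgen receptor stimulation. Reporter mRNA read 24 h post-dosing by RT-PCR/capillary electrophoresis; fitted upward versus DMSO.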

Assay [12] has as its target rat Gamma-Aminobutyric Acid Type A Receptor BDZ, alpha 6 site (GABARa6), Gabra6 (gene 29708) (UniProt P30191). The assay is described as follows: NVS_LGIC_rGABARa6: NovaScreen (NVS) Ligand-Gated Ion Channel Assay for rat Gamma-Aminobutyric Acid Type A Receptor BDZ, alpha 6 site (GABARa6) (AID 2283339). The method, boiled down:
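Actives from a 25 uM duplicate screen were retested in concentration series (max 50 uM). Specific radioligand displacement from rat cerebellar membranes was counted by filter-based scintillation at 1 h; DMSO served as baseline.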

bovine Gamma-Aminobutyric Acid Type A Receptor BDZ, alpha 1 site (GABARa1), GABRA1 (gene 780973), sequence (P08219 whole entry, looked up): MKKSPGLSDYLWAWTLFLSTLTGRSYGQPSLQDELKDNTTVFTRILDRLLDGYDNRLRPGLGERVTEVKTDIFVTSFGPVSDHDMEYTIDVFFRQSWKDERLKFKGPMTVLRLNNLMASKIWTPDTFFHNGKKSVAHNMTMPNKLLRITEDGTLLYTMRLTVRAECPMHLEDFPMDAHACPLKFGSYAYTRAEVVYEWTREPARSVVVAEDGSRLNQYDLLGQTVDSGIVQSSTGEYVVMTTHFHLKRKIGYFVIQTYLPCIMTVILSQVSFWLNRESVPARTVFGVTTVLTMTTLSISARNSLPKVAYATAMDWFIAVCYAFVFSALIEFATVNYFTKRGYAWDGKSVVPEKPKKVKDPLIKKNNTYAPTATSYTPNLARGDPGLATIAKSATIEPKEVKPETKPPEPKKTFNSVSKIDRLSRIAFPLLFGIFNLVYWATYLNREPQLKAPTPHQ
Norway rat Vesicular Monoamine Transporter (VMAT2), neurotransmitter transporter, Slc18a2 (gene 25549), sequence (Q01827 whole entry, looked up): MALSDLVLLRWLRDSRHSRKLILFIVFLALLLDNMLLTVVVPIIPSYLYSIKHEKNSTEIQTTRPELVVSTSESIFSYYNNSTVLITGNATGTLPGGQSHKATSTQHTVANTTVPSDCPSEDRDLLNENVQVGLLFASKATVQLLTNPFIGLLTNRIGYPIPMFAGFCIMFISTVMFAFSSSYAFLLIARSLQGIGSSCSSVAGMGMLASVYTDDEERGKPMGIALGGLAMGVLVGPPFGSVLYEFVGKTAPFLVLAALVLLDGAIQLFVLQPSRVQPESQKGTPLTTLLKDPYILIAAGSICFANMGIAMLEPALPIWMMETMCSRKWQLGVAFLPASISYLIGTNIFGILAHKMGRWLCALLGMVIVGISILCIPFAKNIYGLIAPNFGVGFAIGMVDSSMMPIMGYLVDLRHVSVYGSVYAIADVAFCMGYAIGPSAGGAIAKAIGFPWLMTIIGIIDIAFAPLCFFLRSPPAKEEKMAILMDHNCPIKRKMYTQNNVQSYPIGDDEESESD
human Tyrosine Protein Kinase Receptor Tie-2 (Tie2), TEK (gene 7010), sequence (Q02763 whole entry, looked up): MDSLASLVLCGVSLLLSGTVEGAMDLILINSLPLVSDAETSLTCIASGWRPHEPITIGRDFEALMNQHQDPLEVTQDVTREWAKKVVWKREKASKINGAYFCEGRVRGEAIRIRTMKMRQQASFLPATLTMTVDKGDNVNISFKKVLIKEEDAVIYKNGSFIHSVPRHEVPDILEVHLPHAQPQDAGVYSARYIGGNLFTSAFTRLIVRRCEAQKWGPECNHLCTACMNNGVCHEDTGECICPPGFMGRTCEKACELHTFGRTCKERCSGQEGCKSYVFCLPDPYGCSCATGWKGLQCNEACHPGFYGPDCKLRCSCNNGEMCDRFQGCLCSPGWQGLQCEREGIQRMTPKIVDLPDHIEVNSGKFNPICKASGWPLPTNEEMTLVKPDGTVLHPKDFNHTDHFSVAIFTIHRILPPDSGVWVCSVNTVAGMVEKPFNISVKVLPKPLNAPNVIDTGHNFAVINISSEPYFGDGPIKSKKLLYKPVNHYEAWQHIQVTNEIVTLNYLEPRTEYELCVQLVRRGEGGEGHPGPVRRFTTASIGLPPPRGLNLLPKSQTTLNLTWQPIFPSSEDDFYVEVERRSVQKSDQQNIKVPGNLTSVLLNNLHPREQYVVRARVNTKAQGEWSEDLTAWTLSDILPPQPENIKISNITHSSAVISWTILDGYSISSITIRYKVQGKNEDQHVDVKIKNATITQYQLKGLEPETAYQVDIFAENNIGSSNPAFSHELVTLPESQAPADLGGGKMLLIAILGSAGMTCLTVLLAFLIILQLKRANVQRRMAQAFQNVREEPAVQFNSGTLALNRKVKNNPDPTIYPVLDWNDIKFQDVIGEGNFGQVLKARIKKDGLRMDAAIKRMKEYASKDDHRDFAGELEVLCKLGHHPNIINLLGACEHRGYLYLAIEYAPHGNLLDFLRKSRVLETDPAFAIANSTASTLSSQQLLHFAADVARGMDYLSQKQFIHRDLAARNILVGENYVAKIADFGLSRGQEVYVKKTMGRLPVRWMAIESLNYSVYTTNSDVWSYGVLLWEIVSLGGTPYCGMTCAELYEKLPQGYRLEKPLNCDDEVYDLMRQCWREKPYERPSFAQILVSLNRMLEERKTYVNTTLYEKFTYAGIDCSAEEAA
rat Gamma-Aminobutyric Acid Type A Receptor BDZ, alpha 6 site (GABARa6), Gabra6 (gene 29708), sequence (P30191 whole entry, looked up): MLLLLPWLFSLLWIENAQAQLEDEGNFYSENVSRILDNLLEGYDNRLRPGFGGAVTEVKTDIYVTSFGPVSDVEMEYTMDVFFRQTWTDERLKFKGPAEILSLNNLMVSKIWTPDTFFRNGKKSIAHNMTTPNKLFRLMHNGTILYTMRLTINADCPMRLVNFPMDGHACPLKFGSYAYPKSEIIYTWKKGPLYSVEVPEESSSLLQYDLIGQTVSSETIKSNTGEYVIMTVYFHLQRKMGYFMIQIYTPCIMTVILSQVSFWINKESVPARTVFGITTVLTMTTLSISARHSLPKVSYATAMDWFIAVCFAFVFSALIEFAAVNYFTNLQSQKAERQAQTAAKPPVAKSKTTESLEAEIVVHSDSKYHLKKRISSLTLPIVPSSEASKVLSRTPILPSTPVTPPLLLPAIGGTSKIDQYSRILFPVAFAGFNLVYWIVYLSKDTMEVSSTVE
rat Oxytocin Receptor (OXT), Oxtr (gene 25342), sequence (P70536 whole entry, looked up): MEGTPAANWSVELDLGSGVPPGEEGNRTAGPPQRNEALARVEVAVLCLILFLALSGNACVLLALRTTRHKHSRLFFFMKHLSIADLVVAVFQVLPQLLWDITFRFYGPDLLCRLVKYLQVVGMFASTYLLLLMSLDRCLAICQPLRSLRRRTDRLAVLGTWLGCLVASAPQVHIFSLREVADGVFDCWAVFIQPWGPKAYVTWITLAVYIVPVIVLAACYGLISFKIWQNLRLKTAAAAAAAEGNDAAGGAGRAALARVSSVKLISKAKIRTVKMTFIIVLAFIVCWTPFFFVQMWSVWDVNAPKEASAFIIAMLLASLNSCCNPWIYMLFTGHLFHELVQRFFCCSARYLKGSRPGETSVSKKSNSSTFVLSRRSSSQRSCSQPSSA
rat Acetylcholinesterase (AChE), Ache (gene 83817), sequence (P37136 whole entry, looked up): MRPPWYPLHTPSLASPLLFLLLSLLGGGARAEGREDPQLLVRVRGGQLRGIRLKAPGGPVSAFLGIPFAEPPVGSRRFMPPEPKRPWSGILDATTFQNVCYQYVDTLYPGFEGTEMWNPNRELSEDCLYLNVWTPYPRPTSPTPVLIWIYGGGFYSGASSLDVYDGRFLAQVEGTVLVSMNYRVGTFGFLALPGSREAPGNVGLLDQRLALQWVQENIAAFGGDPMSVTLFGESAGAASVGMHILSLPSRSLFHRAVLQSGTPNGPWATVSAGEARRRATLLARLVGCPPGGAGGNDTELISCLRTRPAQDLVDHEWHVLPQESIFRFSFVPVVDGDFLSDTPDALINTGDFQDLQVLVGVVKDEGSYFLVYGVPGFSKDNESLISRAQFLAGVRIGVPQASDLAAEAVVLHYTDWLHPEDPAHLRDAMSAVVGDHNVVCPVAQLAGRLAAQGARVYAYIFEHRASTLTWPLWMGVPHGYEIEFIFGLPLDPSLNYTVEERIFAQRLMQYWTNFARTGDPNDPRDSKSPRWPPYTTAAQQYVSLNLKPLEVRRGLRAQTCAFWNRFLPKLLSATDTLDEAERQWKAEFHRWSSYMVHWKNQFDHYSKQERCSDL

As for `CC(=O)CC(c1ccccc1)c1c(O)c2ccccc2oc1=O` (stereo not given), the call with PPP2CA (gene 5515) was inactive.
Take `NC(=O)N1C(=O)C(C(=O)c2cc(Cl)cs2)c2cc(F)c(Cl)cc21` (stereo not given): the molecule was classed as inactive in assay [1].
On the same count and under the same terms, in the case of `C[C@]12C[C@H](O)[C@H]3[C@@H](CCC4=CC(=O)CC[C@@]43C)[C@@H]1CC[C@@H]2C(=O)CO` it was “inactive”.
Regarding `O=c1c(O)c(-c2ccc(O)c(O)c2)oc2cc(O)cc(O)c12`, the AC50 (as a rule, the concentration giving half of the maximal activity seen) in assay [2] is 17.2 µM (active).
On to `CC/C(=C\C(=N/O)C(N)=O)C(C)[N+](=O)[O-]` (stereo not given), for which the outcome in [3] was inactive.
For `CCCCc1oc2ccccc2c1C(=O)c1cc(I)c(OCCN(CC)CC)c(I)c1`, in assay [4], the result was inactive.
For the molecule `CCCN(CCC)c1c([N+](=O)[O-])cc(C(F)(F)F)c(N)c1[N+](=O)[O-]`, the molecule was called inactive in assay [5] and in [6].
As for `CC(=O)OCCC(C)C`, the call in assay [5] was inactive.
Take `Nc1ccc(N)c([N+](=O)[O-])c1`: in assay [7], the outcome was inactive.
Regarding `CCCC[C@H]1CN(CC2CCOCC2)C(=O)OC12CCN(C1(C)CCN(C(=O)c3c(C)ncnc3C)CC1)CC2`, in [8], the call was inactive.
`Nc1nc(N)c2nc(CNc3ccc(C(=O)N[C@@H](CCC(=O)O)C(=O)O)cc3)cnc2n1`: the call in assay [9] was inactive.
On the same count and under the same terms, then `COc1nc(C)nc(NC(=O)NS(=O)(=O)c2ccccc2OCCCl)n1`, with “inactive”.
For the molecule `Nc1ccc(Nc2ccccc2)cc1`, in [10], the AC50 is 8.65 µM (active).
As for `Clc1nc(Cl)c(Cl)c(Cl)c1Cl`, in assay [11], the result was inactive.
With `CCn1nc(C)c2c1C(=O)NCC(c1ccc(O)cc1)=N2`, in [12], the outcome was inactive.
In the case of `OCC(CO)(CBr)CBr`, in assay [10], the result was inactive.
On to `COCc1nnc(-c2ccc[n+]([O-])c2)n1-c1c(Cl)c(Cl)cc2[nH]c(=O)c(=O)[nH]c12`, for which the molecule was called inactive in assay [9].
Take `Clc1cc(Cl)c(Cl)cc1Cl`: in assay [9], the call was inactive.
Take `CC=Cc1ccc(OCC)c(O)c1`: the result in [12] was inactive.
